Experimental data taken from PubChem BioAssay (NCATS).
A number with no mark means an inactive call. Results filed as inconclusive are left out. A call without a number means that no potency is given here. Activity calls are given as the source filed them. Unless noted, the call rests on the fitted dose curve; in most records, active means well fitted curve in the direction sought with a large enough effect; inconclusive means small, poorly fitted or top-dose-only effect, or another doubt; inactive means no such curve, though single readings can be large; an effect the other way counts as inactive or inconclusive.

Legend:
[1] = target: ATP-dependent 6-phosphofructokinase (Trypanosoma brucei brucei) (UniProt O15648); experiment: qHTS Assay to Find Inhibitors of T. brucei phosphofructokinase: hit validation (AID 492961);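 further: luminescence reports ADP formed as PFK phosphorylates fructose-6-phosphate with ATP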
ATP-dependent 6-phosphofructokinase (Trypanosoma brucei brucei), sequence (O15648 whole entry, looked up): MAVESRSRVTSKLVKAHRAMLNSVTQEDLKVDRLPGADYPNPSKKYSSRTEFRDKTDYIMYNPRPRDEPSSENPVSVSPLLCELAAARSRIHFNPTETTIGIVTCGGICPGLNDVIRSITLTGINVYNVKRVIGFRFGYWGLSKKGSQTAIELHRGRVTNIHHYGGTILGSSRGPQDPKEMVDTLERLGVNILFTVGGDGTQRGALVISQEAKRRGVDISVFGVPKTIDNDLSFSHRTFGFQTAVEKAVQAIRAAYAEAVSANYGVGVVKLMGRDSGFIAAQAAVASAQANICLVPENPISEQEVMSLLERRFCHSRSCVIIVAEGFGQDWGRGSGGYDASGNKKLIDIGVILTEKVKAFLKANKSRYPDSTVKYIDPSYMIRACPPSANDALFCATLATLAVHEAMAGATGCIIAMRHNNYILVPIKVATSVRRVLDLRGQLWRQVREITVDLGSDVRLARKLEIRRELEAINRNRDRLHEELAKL
Method in brief: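 Percent activity derived from corrected luminescence, normalized between 0x and 1x enzyme controls, then fitted to concentration-response curves. Conditions: 1.25 nM PFK, 0.1 mM ATP, 0.5 mM F6P, 45 min RT.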

CP194 = experiment: qHTS profiling for inhibitors of Plasmodium falciparum proliferation (AID 504749); further: nearly all actives have a fitted effect of over 60% in size; further: potency means the concentration at half of the fitted maximal effect; settings: P. falciparum in erythrocytes, SYBR Green DNA, 72 h; series mostly up to 12.8 µM
Method in brief: (§1)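 Parasite proliferation within erythrocytes, 72 h exposure. Endpoint: SYBR Green I fluorescence after overnight lysis at room temperature. Controls: 0.29 uM artemisinin, DMSO.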

CP203 = experiment: as above; settings: P. falciparum in erythrocytes, SYBR Green DNA, 72 h; series mostly up to 12.8 µM
Method in brief: as §1

CP286 = experiment: as above; settings: P. falciparum in erythrocytes, SYBR Green DNA, 72 h; series mostly up to 12.8 µM
Method in brief: as §1

CP291 = experiment: as above; settings: P. falciparum in erythrocytes, SYBR Green DNA, 72 h; series mostly up to 12.8 µM
Method in brief: as §1

CP335 = experiment: as above; settings: P. falciparum in erythrocytes, SYBR Green DNA, 72 h; series mostly up to 12.8 µM
Method in brief: as §1

DIV14 = experiment: as above; settings: P. falciparum in erythrocytes, SYBR Green DNA, 72 h; series mostly up to 12.8 µM
Method in brief: as §1

DIV17 = experiment: as above; settings: P. falciparum in erythrocytes, SYBR Green DNA, 72 h; series mostly up to 12.8 µM
Method in brief: as §1

GB4 = experiment: as above; settings: P. falciparum in erythrocytes, SYBR Green DNA, 72 h; series mostly up to 12.8 µM
Method in brief: as §1

P93_24 = experiment: as above; settings: P. falciparum in erythrocytes, SYBR Green DNA, 72 h; series mostly up to 12.8 µM
Method in brief: as §1

P94_40 = experiment: as above; settings: P. falciparum in erythrocytes, SYBR Green DNA, 72 h; series mostly up to 12.8 µM
Method in brief: as §1

PAD = experiment: as above; settings: P. falciparum in erythrocytes, SYBR Green DNA, 72 h; series mostly up to 12.8 µM
Method in brief: as §1

TAB109 = experiment: as above; settings: P. falciparum in erythrocytes, SYBR Green DNA, 72 h; series mostly up to 12.8 µM
Method in brief: as §1

[2] = S16 Schwann cell PMP22 intronic element firefly luciferase assay (AID 624032); further: nearly all actives have a fitted effect of over 30% in size; further: potency means the concentration at half of the fitted maximal effect
Method in brief: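 Rat S16 Schwann cells stably carrying a PMP22 intronic element-driven Fluc reporter were seeded overnight, then exposed to compounds for 24 h at 37 °C. Luminescence was normalized to PTC124 (positive control) and DMSO (0% activity).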

[3] = target: Cytochrome P450 3A4 (Homo sapiens) (UniProt P08684); experiment: qHTS Assay for Activators of Cytochrome P450 3A4 (AID 885); further: nearly all actives have a fitted effect of over 65% in size
Cytochrome P450 3A4 (Homo sapiens), sequence (P08684 whole entry, looked up): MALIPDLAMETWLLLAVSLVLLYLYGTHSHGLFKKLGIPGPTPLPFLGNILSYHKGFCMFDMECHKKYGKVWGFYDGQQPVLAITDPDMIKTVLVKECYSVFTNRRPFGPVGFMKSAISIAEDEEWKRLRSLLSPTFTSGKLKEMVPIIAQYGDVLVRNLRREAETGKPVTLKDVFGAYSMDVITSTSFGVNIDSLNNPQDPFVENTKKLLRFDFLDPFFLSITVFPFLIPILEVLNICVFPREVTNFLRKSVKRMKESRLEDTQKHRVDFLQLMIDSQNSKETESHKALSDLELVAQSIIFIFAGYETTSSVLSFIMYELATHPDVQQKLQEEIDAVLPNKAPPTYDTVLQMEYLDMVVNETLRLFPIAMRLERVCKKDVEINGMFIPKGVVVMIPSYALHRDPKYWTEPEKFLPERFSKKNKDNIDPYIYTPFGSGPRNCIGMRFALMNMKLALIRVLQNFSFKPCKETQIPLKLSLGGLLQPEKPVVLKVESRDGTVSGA
Method in brief: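 Signal was normalized against complete inhibition by 57 uM ketoconazole. The reaction used 20nM CYP3A4 with 25uM Luciferin-PPXE, 10-min compound preincubation and a 60-min NADPH-supported step at RT.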

[4] = Confirmation and Secondary Assay for Modulators of Hemoglobin Beta Chain Splicing at IVS2 705 locus (AID 930);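 further: HeLa cells stably expressing the EGFP-705 splicing reporter; GFP fluorescence per well restored by corrected splicing of the IVS2-705 intron in EGFP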
Method in brief: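 HeLa cells stably carrying EGFP interrupted by mutant beta-globin intron 2 (IVS2-705) treated 2 days at 37C with compound; 500 nM antisense PNA as control. Correct splicing read as total peak GFP intensity per well by laser-scanning cytometry.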

[5] = qHTS Assay for Identification of Small Molecule Agonists for Hypoxia Response Element Signaling Pathway (AID 914; active means well fitted activation curve with a large enough effect in the signal ratio, with a control signal flat, not every such curve was filed as active; the % refers to the signal ratio); settings: ME-180 (cervical carcinoma) HRE-bla reporter, beta-lactamase ratio, CoCl2, 17 h; activation: hits give high values
Method in brief: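 HRE-bla ME-180 cells with beta-lactamase reporter under hypoxia response element, compounds with EC50 CoCl2 for 17 hours at 37 C. CCF4 substrate, 460nm/530nm emission ratio gave %Activity; AC50 from titration series.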

[6] = target: Cytochrome P450 2D6 (Homo sapiens) (UniProt P10635); experiment: qHTS Assay for Inhibitors and Substrates of Cytochrome P450 2D6 (AID 891); further: potency means the concentration at half of the fitted maximal effect; nearly all actives have a fitted effect of over 60% in size
Cytochrome P450 2D6 (Homo sapiens), sequence (P10635 whole entry, looked up): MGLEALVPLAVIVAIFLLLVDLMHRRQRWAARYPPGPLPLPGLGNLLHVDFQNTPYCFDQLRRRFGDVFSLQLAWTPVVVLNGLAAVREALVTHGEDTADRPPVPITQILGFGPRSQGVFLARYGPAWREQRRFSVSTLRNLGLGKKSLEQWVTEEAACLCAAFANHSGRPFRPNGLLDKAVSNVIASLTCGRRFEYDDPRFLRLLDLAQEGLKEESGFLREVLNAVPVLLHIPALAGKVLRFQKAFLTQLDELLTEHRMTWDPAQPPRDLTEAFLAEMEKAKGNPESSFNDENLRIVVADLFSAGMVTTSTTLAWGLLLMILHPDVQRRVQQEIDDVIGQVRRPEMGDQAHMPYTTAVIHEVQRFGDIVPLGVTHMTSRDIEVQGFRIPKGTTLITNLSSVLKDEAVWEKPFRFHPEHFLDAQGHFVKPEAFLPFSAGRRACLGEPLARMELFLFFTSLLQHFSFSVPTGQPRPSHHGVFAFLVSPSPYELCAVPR
Method in brief: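 Human CYP2D6 (5 nM) with 30 uM Luciferin-ME EGE (at Km) in 100 mM KPO4, compound preincubated 10 min, then NADPH regeneration system for 60 min at room temperature. Luciferin read by luminescence; normalized to 1.43 uM quinidine.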

Structure (SMILES)	outcome [1]	Potency (CP194)	Potency (CP203)	Potency (CP286)	Potency (CP291)	Potency (CP335)	Potency (DIV14)	Potency (DIV17)	Potency (GB4)	Potency (P93_24)	Potency (P94_40)	Potency (PAD)	Potency (TAB109)	Potency [2]	Potency [3]	Potency [4]	activation [5]	Potency [6]
C[C@H](C(=O)O)c1cccc(Oc2ccccc2)c1	inactive	inactive	inactive	inactive	inactive	inactive	inactive	inactive	inactive	inactive	inactive	inactive	inactive					
C#C[C@]1(O)CC[C@@H]2[C@H]3CCC4=CCCC[C@@H]4[C@@H]3CC[C@@]21C	inactive	inactive	inactive	inactive	inactive	inactive	inactive	inactive	inactive	inactive	inactive	inactive	inactive	5.49 µM (active)				
COc1ccccc1OC[C@H](O)CO	inactive	inactive	inactive	inactive	inactive	inactive	inactive	inactive	inactive	inactive	inactive	inactive	inactive	inactive				
c1ccc2c(c1)CCC[C@@H]2C1=NCCN1	inactive	inactive	inactive	inactive	inactive	inactive	inactive	inactive	inactive	inactive	inactive	inactive	inactive	inactive				
NC[C@@H]1O[C@@H](O[C@H]2[C@H](O)[C@H](O[C@@H]3O[C@H](CO)[C@@H](O)[C@H](N)[C@@H]3O)[C@@H](N)C[C@H]2N)[C@H](N)C[C@@H]1O		inactive	inactive	inactive	inactive	inactive	inactive	inactive	inactive	inactive	inactive	inactive	inactive	inactive				
COc1cc(C2Oc3cc(C4Oc5cc(O)cc(O)c5C(=O)C4O)ccc3OC2CO)ccc1O (stereo not drawn)															inactive	inactive		
CCC(=O)O[C@@]1(C(=O)SCF)[C@@H](C)C[C@H]2[C@@H]3C[C@@H](F)C4=CC(=O)C=C[C@@]4(C)[C@]3(F)[C@@H](O)C[C@]21C	inactive	inactive	inactive	inactive	inactive					3.55 µM (active)				inactive				
Cc1ccsc1/C=C\C1=NCCCN1C	inactive	inactive	inactive	inactive	inactive		inactive	inactive	inactive	inactive	inactive	inactive	inactive	inactive				
C[C@H](CCC(=O)O)[C@H]1CC[C@@H]2[C@@H]3[C@@H](O)C[C@H]4C[C@@H](O)CC[C@@]4(C)[C@H]3CC[C@@]21C		inactive	inactive	inactive	inactive	inactive	inactive	inactive	inactive	inactive	inactive	inactive	inactive	inactive				
CCc1c(C)[nH]c2c1C(=O)[C@H](CN1CCOCC1)CC2		inactive		inactive	inactive	inactive	inactive	inactive	inactive	inactive	inactive	inactive	inactive	inactive				
C[C@@]12C=CC(=O)C=C1CC[C@H]1[C@H]3CC[C@](O)(C(=O)CO)[C@]3(C)CC(=O)[C@@H]12																	-13.5%	
CCN[C@@H]1CN(CCCOC)S(=O)(=O)c2sc(S(N)(=O)=O)cc21	inactive	inactive	inactive	inactive	inactive	inactive	inactive	inactive	inactive	inactive		inactive	inactive	inactive				
CC[C@@H]1OC(=O)[C@H](C)[C@H](O[C@@H]2C[C@](C)(OC)[C@H](O)[C@H](C)O2)[C@H](C)[C@H](O[C@@H]2O[C@@H](C)C[C@@H](N(C)C)[C@@H]2O)[C@](C)(O)C[C@H](C)C(=O)[C@H](C)[C@H](O)[C@]1(C)O															inactive			
C[C@H]1CS(=O)(=O)CCN1/N=C\c1ccc([N+](=O)[O-])o1	inactive	inactive	inactive	inactive	inactive	inactive				inactive	inactive	inactive		inactive				
Cc1cccc(CN2CCN([C@@H](c3ccccc3)c3ccc(Cl)cc3)CC2)c1	inactive	inactive	inactive		inactive													3.16 µM (active)
CCOC(=O)O[C@@H](C)OC(=O)[C@@H]1N2C(=O)[C@@H](NC(=O)[C@@H](N)c3ccccc3)[C@H]2SC1(C)C		inactive	inactive	inactive	inactive	inactive	inactive	inactive	inactive	inactive	inactive	inactive	inactive	inactive				
